This passage reports Potency results from PubChem BioAssay (Tox21).

Where “and” joins values, the source holds several entries; their conditions need not be identical. Equal values may be shown once. Records with an inconclusive call do not appear. The source holds several records for some structures; these can differ, active in one and inactive in another. Calls of active or inactive are those of the source. Unless noted, the call rests on the fitted dose curve; in most records, active means well fitted curve in the direction sought with a large enough effect in the repeat runs; inconclusive means weak or mixed curves; inactive means no such curve, though single readings can be large; an effect the other way counts as inactive or inconclusive.

A short description of assay [1]: qHTS assay to identify small molecule antagonists of the glucocorticoid receptor (GR) signaling pathway - cell viability counter screen (AID 720693). Further: nearly all actives have a fitted effect of over 55% in size.
Assay [2] can be described thus: qHTS assay for identifying genotoxic compounds that show differential cytotoxicity against isogenic chicken DT40 cell lines with known DNA damage response pathways - wild type cell line (AID 743012). Further: nearly all actives have a fitted effect of over 60% in size. In outline:
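Viability of DNA repair-proficient chicken DT40 cells was assessed by CellTiter-Glo luminescence following 40 h compound exposure at 37 C/5% CO2.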

The nature of assay [3]: qHTS assay for identifying genotoxic compounds that show differential cytotoxicity against isogenic chicken DT40 cell lines with known DNA damage response pathways - Rev3 mutant cell line (AID 743014). Further: nearly all actives have a fitted effect of over 55% in size.
A short description of assay [4]: qHTS assay for identifying genotoxic compounds that show differential cytotoxicity against isogenic chicken DT40 cell lines with known DNA damage response pathways - Rad54/Ku70 mutant cell line (AID 743015). Further: nearly all actives have a fitted effect of over 60% in size.
Assay [5] is described as follows: qHTS assay to identify small molecule antagonists of the androgen receptor (AR) signaling pathway - cell viability counter screen (AID 743033; further: nearly all actives have a fitted effect of over 45% in size).
The nature of assay [6]: qHTS assay to identify small molecule antagonists of the androgen receptor (AR) signaling pathway using the MDA cell line - cell viability counter screen (AID 743041; further: nearly all actives have a fitted effect of over 45% in size). Put shortly:
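Using the breast carcinoma line MDA-kb2 AR-luc, test chemicals were co-incubated with R1881 for 16 h; CellTiter-Fluor reagent, added at 15.5 h, provided a fluorescence measure of live cells.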

Assay [7] is described as follows: qHTS assay to identify small molecule antagonists of the thyroid receptor (TR) signaling pathway - cell viability counter screen (AID 743064). Further: nearly all actives have a fitted effect of over 50% in size. Put shortly: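 Viability of T3-stimulated (1 nM final) GH3.TRE-Luc cells is measured by CellTiter-Fluor fluorescence after 23.5 h compound exposure at 37 °C plus 30 min reagent incubation.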
Assay [8] concerns the target Androgen receptor (Homo sapiens) (UniProt P10275). Put plainly: qHTS assay to identify small molecule agonists of the androgen receptor (AR) signaling pathway (AID 743036; active means well fitted activation curve with a large enough effect in the signal ratio in the repeat runs, with a control signal flat, not every such curve was filed as active; the % refers to the signal ratio). Put shortly:
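Screening used 2,000 AR-bla HEK293 cells per well, treated 16 h at 37C with test compounds in DMSO alongside positive and DMSO-only controls; beta-lactamase activity was then read by LiveBLAzer B/G FRET fluorescence after 2 h at room temperature.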

Assay [9] has the same target. Briefly: qHTS assay to identify small molecule agonists of the androgen receptor (AR) signaling pathway using the MDA cell line (AID 743040; further: nearly all actives have a fitted effect of over 20% in size). Conditions: MDA-kb2 AR-luc cells, MMTV luciferase, 16 h; activity change: at 70.3 µM (top of the series), stronger effect = higher value. In outline:
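Stable MMTV-luciferase reporter in MDA-kb2 cells; note the promoter carries GR as well as AR response elements. 16 h compound treatment, 37C, 0% CO2; ONE-Glo luminescence endpoint.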

Assay [10] shares this target. Briefly: qHTS assay to identify small molecule antagonists of the androgen receptor (AR) signaling pathway using the MDA cell line (AID 743042; further: nearly all actives have a fitted effect of over 55% in size). Put shortly: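 Antagonist mode: compounds plus R1881 agonist added to MDA-kb2 AR-luc cells, incubated 16 h at 37C. Luciferase reporter luminescence quantified, with multiplexed CellTiter-Fluor readout for cell viability.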
Potency means the concentration at half of the fitted maximal effect.

Androgen receptor (Homo sapiens), sequence (P10275 whole entry, looked up): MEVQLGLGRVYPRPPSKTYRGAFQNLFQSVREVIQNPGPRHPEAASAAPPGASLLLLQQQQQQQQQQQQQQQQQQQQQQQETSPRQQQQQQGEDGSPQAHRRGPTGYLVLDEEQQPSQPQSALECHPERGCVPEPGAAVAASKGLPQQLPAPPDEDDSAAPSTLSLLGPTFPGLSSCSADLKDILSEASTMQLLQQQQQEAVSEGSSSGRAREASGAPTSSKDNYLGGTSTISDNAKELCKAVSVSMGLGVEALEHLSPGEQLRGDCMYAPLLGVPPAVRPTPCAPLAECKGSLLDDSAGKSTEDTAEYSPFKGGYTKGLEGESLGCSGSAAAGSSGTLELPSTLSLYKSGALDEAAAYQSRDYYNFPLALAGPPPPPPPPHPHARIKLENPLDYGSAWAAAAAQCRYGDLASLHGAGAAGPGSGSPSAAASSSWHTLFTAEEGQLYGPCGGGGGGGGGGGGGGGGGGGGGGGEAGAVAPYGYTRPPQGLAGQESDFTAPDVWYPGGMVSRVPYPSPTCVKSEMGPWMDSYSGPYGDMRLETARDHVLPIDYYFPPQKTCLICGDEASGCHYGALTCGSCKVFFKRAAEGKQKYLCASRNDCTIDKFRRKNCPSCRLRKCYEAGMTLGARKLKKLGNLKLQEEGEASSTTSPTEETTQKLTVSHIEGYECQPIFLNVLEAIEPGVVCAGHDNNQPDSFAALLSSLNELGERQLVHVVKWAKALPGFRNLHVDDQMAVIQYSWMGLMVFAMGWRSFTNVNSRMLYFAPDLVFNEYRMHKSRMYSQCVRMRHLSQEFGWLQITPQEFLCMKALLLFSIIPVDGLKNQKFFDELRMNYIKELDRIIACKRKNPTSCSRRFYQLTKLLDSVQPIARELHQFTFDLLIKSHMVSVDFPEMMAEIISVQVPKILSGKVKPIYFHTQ

On to `COc1ccc(C(CN(C)C)C2(O)CCCCC2)cc1` (configuration not stated), for which the Potency entry in assay [1], in assay [2], in assay [3], in assay [4], in assay [5] and in assay [6] was “inactive” throughout. In addition, in [7], the Potency result was “inactive”.

Turning to `Nc1cccnc1`, the Potency entry in assay [1], in assay [2], in [3], in [4], in assay [5] and in assay [6] was “inactive” each time. Further, in assay [7], the Potency result is “inactive”.

Turning to `CCOc1cc(Oc2ccc(C(F)(F)F)cc2Cl)ccc1[N+](=O)[O-]`, the Potency result in [1], in assay [3], in assay [5] and in [6] was “inactive” in each case. In addition, the Potency in [2] and in [4] was 54.5 µM (active) in each case.

In the case of `S=C1NCCN1`, the Potency result in [1], in assay [2], in [3], in [4], in assay [5] and in assay [6] was “inactive” in each case.

As to `O=C(CCl)c1ccccc1`, the Potency entry in assay [1], in assay [5] and in [6] was “inactive” in each case. The Potency result is “inactive and 68.6 µM (active)” in [2]; 54.5 µM (active) in assay [3]; 61.1 µM (active) in assay [4]; “inactive and 68.6 µM (active)” in [7].

Turning to `Oc1ccc(-c2ccccc2)cc1`, the Potency entry in assay [1], in assay [2], in assay [4], in [5] and in assay [6] was “inactive” each time. Moreover, in [3], the Potency is 60.3 µM (active).

In the case of `C#CCOS(=O)OC1CCCCC1Oc1ccc(C(C)(C)C)cc1` (configuration not stated), the Potency in [1] was 21.9 µM (active); in assay [2], 6.12 µM (active) and 2.73 µM (active); in [3], 3.86 µM (active) and 2.17 µM (active); in [4], 4.33 µM (active) and 2.43 µM (active); in [5], 174 nM (active) and 1.74 µM (active); in [6] it was 4.33 µM (active). For the same compound, the Potency in [7] was 6.86 µM (active).

`Brc1ccc(Oc2cc(Br)c(Br)cc2Br)c(Br)c1`: the Potency entry in assay [1], in [2], in assay [3], in assay [4], in [5] and in assay [6] was “inactive” each time. Moreover, the Potency in assay [7] was 48.9 µM (active).

Regarding `CCCCC(CC)COC(=O)Cl` (configuration not stated), the Potency entry in assay [1], in assay [2], in assay [3], in assay [4], in assay [5] and in [6] was “inactive” in each case. For the same compound, the Potency entry in assay [7] is “inactive”.

With `O=S(=O)(Oc1ccc(Cl)cc1)c1ccc(Cl)cc1`, the Potency result in assay [1], in [2], in assay [3], in assay [4], in [5] and in assay [6] was “inactive” throughout. In addition, the Potency entry in assay [7] is “inactive”.

For the compound `C=C(C)[C@H]1Cc2c(ccc3c2O[C@@H]2COc4cc(OC)c(OC)cc4[C@@H]2C3=O)O1`, the Potency result in assay [1], in [8] and in assay [9] was “inactive” throughout. Besides, the Potency in [2] is 59.6 nM (active) and 19.6 nM (active) and 8.6 nM (active); in assay [3], 119 nM (active) and 11 nM (active) and 8.6 nM (active); in assay [4], 75 nM (active) and 9.8 nM (active) and 8.6 nM (active); in [5], 62.5 nM (active) and 38.9 nM (active); in [6], 393 nM (active) and 39.1 nM (active) and 30.6 nM (active); in assay [10] it was 188 nM (active) and 24.7 nM (active) and 9.7 nM (active). Also, the Potency in assay [7] was 841 nM (active) and 8.75 µM (active) and 4.86 µM (active).

`O=[N+]([O-])c1ccc(O)c([N+](=O)[O-])c1`: the Potency result in assay [1], in [2], in [3], in [5] and in assay [9] was “inactive” each time. The Potency in [4] was 54.5 µM (active); in [6], 30.8 µM (active) and 61.1 µM (active); in assay [10], 61.1 µM (active); in assay [7], 61.1 µM (active).

In the case of `O=C(Nc1ccc(Br)cc1)c1cc(Br)cc(Br)c1O`, the Potency is 3.45 µM (active) and 2.19 µM (active) in assay [1]; 21.7 µM (active) in [2]; “inactive and 19.3 µM (active)” in [3]; “inactive and 19.3 µM (active)” in [4]; “inactive and 24.5 µM (active) and 9.77 µM (active)” in assay [5]; 16.8 µM (active) and 5.43 µM (active) and 4.33 µM (active) in [7]. Also, the Potency result in assay [6] was “inactive”.

Take `N#CCCCl`: the Potency result in assay [1], in assay [2], in assay [3], in assay [4], in assay [5] and in assay [6] was “inactive” in each case. The Potency entry in assay [7] was “inactive”.

As to `CCC(=O)O[C@H]1CC[C@H]2[C@@H]3CCC4=CC(=O)CC[C@]4(C)[C@H]3CC[C@]12C`, the Potency entry in [1], in assay [6] and in assay [10] was “inactive” in each case. Also, the Potency is 10.1 µM (active) and 19.3 µM (active) in assay [2]; 11.4 µM (active) and 17.2 µM (active) in assay [3]; 12.7 µM (active) and 21.7 µM (active) in [4]; “inactive and 49 µM (active)” in assay [5]; 0.0039 µM (active) in [8]; 1.3 nM (active) and 1.7 nM (active) in assay [9]. In addition, the Potency result in assay [7] was “inactive and 43.3 µM (active)”.

As to `CCc1cccc(CC)c1N(COC)C(=O)CCl`, the Potency result in [1], in [5], in assay [8], in assay [9], in assay [6] and in assay [7] was “inactive” in each case. Besides, the Potency in assay [2] was 19.3 µM (active); in assay [3] it was 5.91 µM (active) and 5.45 µM (active); in assay [4], 29.6 µM (active) and 10.9 µM (active); in assay [10], 61.1 µM (active).

`Cc1cc(Cl)ccc1OCCCC(=O)O`: the Potency result in assay [1], in [2], in assay [3], in assay [4], in assay [5] and in assay [9] was “inactive” in each case. The Potency entry in [6], in [10] and in assay [7] was “inactive” each time.

Turning to `CCC(C)c1ccc(O)cc1` (configuration not stated), the Potency entry in assay [1], in assay [2], in [5], in [6] and in assay [7] was “inactive” throughout. The Potency result in assay [3] was “inactive and 61.1 µM (active)”; in assay [4], “inactive and 43.3 µM (active)”.

In the case of `C=CCN(CC=C)C(=O)C(Cl)Cl`, the Potency entry in assay [1], in [2], in assay [3], in assay [4], in [5] and in assay [6] was “inactive” throughout. Moreover, the Potency result in [7] is “inactive”.

As to `Cc1ccc2c(c1N)C(=O)c1ccccc1C2=O`, the Potency entry in [1], in [2], in assay [3], in assay [5] and in assay [6] was “inactive” each time. Also, the Potency in [4] was 24.1 µM (active) and 30.6 µM (active); in assay [7] it was 67.8 µM (active).

In the case of `CCOC(=O)C(C)OC(=O)c1cc(Oc2ccc(C(F)(F)F)cc2Cl)ccc1[N+](=O)[O-]` (configuration not stated), the Potency result in assay [1], in [5], in assay [6] and in assay [7] was “inactive” throughout. Besides, the Potency in assay [2] was 24.3 µM (active); in assay [3], 27.3 µM (active); in assay [4], 21.7 µM (active).

In the case of `CC(C)Oc1cc(-n2nc(C(C)(C)C)oc2=O)c(Cl)cc1Cl`, the Potency result in assay [1], in [8], in [9] and in [6] was “inactive” throughout. Moreover, the Potency is 5.45 µM (active) in assay [2]; 6.11 µM (active) in assay [3]; 60.3 µM (active) and 4.86 µM (active) in assay [4]; 11 µM (active) in assay [5]; 38.6 µM (active) in assay [10]; 53.7 µM (active) in assay [7].
